These results are taken from PubChem BioAssay AID485364 (National Center for Advancing Translational Sciences (NCATS), 2010).

The structures appear in SMILES notation. In all, about 360,000 compounds went through this assay and about 11,000 (3.1%) were called active. Another 4% or so got no clear call; they are omitted. The call rests on the fitted dose curve; in most records, active means well fitted inhibition curve with a large enough effect; inconclusive means small, poorly fitted or top-dose-only effect; inactive means no such curve, though single readings can be large or run the other way. Shown is part of a subset that was picked to be rich in actives.
On the % scale 0 is the no-effect control and ±100 the full control effect; potency means the concentration at half of the fitted maximal effect.

The assay addresses Schistosoma mansoni thioredoxin glutathione reductase (TGR) (UniProt Q962Y6). The assay can be described thus: qHTS Assay for the Inhibitors of Schistosoma Mansoni Peroxiredoxins. Further: nearly all actives have a fitted effect of over 60% in size. The conditions noted are these: purified TGR, DTNB reduction, TNB absorbance 405 nm; series mostly up to 114 µM; activity change, negative = inhibition: at the top concentration. An excerpt: Schistosomiasis is a major neglected tropical disease that currently affects over 200 million. It is caused by different species of flatworms, such as Schistosoma mansoni. Over the last century, drugs to treat the disease have evolved from potassium antimonyl tartrate, artemisinin, oxamniquine, to praziquantel, with praziquantel remaining the universally-used single drug of choice over the past three decades. However, transmission rates have changed little with praziquantel, and there is evidence for the development of drug resistant parasites. Because there is currently no suitable alternative therapy available, there is an urgent need to identify new targets and drugs for schistosomiasis treatment. Thioredoxin glutathione reductase (TGR), one uniquely positioned S. mansoni enzyme, has been identified as a major component of the worms' distinct and compressed antioxidant "firewall". TGR is a multifunctional enzyme that catalyzes the interconversion between reduced and oxidized forms of both glutathione (GSH) and thioredoxins, thus making it an attractive new antiparasitic target. Recently, a quantitative high-throughput screen of the NIH Molecular Libraries Small Molecule Repository (MLSMR, ~71K at the time of the screen in 2007) was performed using an assay that targeted both TGR and peroxiredoxin2 (Prx2, an H2O2-reducing enzymatic component of the S. mansoni redox "firewall") by following the decrease of NADPH fluorescence. […] Additional mechanistic link between exogenous NO donation and parasitic injury for the oxadiazole-2-oxide class of compounds was also expanded and better defined. Although the screen addressed both TGR and Prx2, the assay required post-screen target deconvolution for further characterization of the actives. In addition, the fluorescence assay was also subject to fluorescence interference from compound library members. We have developed a 1536-well-based kinetic HTS assay to address TGR alone. The assay followed the reduction of 5, 5'-dithiobis (2-nitrobenzoic acid) (DTNB) (Ellman's reagent) by NADPH and measured the increase in absorbance at 412 nm of the reaction product, TNB. […] This assay format can be used to screen the current MLSMR collection (with >300K compounds available) to find novel TGR inhibitors. Furoxan is a good choice to serve as a positive control in the primary HTS assay.
Three microliters of reagents (100 uM NADPH and 20 nM TGR or 100 uM NADPH as no-enzyme control) were dispensed into 1,536-well black clear-bottomed plates. Compounds (23 nL) were transferred via Kalypsys pin tool equipped with 1536-pin array (10 nL slotted pins, V&P Scientific, San Diego, CA). The plates were then be incubated for 15 min at room temperature, and 1 uL aliquot of 500 uM NADPH were added, immediately followed by a 1 uL aliquot of 15 mM DTNB to start the reaction. The plate was transferred to a ViewLux high-throughput CCD imager (Perkin-Elmer, Wellesley, MA) where kinetic measurements of the TNB absorbance were acquired using a 405 excitation filter. Throughout the screen, reagent bottles and all liquid lines were made light-tight to minimize reagent degradation. All screening operations were performed on a fully integrated robotic system (Kalypsys, San Diego, CA) containing one RX-130 and two RX-90 anthropomorphic robotic arms (Staubli, Duncan, SC). Library plates were screened starting from the lowest and proceeding to the highest concentration, and a "double-dipping" step of the highest concentration was required to access higher concentrations of compounds. Vehicle-only plates, with DMSO being pin-transferred to the entire column 5-48 compound area, were inserted uniformly at the beginning and the end of each library in order to monitor for and record any shifts in the background, which can be affected by reagent dispensers or loss in enzyme activity overtime. […]
A general note: Quantitative high-throughput screening tests each substance at several concentrations.
With `CCOC(=O)C1(Cc2ccccc2C)CCCN(C(=O)CCc2c(C)noc2C)C1` (centres undefined), the “activity change, negative = inhibition” value is -9.49% (inactive).

`O=C(Cn1ncn2nc(-c3cccs3)cc2c1=O)NCc1cccc(Br)c1`: the “activity change, negative = inhibition” value is -14.1% (inactive).

Turning to `Cc1ccc(-n2ncc3c(=O)n(Cc4cccc(C(F)(F)F)c4)cnc32)cc1C`, the “activity change, negative = inhibition” value was -1.38% (inactive). In the case of `CCOc1cccc(/C=N/N2C(=O)CSC2=S)c1O`, the Potency was 3.55 µM (active). `O=S(=O)(NCC(c1ccco1)N1CCOCC1)c1cc(F)ccc1F` (centres undefined): the “activity change, negative = inhibition” value is -10% (inactive).

With `CC(C(=O)NC1CCCC1)N1CCN(S(=O)(=O)c2ccccc2Cl)CC1` (centres undefined), the Potency is 35.5 µM (active). In the case of `O=C(N/N=C/c1ccco1)c1csc2c1CCCC2`, the Potency was 44.7 µM (active). As for `CC(=O)Nc1ccc(N2C(=O)C3C4C=CC(CC4)C3C2=O)cc1` (centres undefined), the “activity change, negative = inhibition” value is -9.16% (inactive). Turning to `Cc1ccc2nc(SCC(=O)N3CC(C)OC(C)C3)nc(=O)n2c1` (centres undefined), the “activity change, negative = inhibition” value was 8.41% (inactive).

Regarding `CCc1ccccc1NS(=O)(=O)c1ccc2nc(-c3ccccc3)[nH]c2c1`, the “activity change, negative = inhibition” value was -1.94% (inactive). As to `Cc1ccc(-n2c(SCC(=O)c3ccccc3)nc3c([nH]c4ccccc43)c2=O)cc1`, the “activity change, negative = inhibition” value is 6.85% (inactive). Same read-out and setting: with `Brc1cc(/C=N/n2cnnc2)oc1Br` the figure was -8.99% (inactive).

For the compound `Cc1ccc(N2C(=O)CC(Nc3cccc4ccccc34)C2=O)cc1` (centres undefined), the Potency is 22.4 µM (active).

For `Cc1nnc(SCC(=O)N2CCOCC2)[nH]c1=O`, the “activity change, negative = inhibition” value was -0.867% (inactive).

Take `COC(=O)c1ccccc1NC(=O)C(Cc1ccccc1)N1Cc2ccccc2C1=O` (centres undefined): the “activity change, negative = inhibition” value was -0.352% (inactive). Still for that read-out and setting: with `CSc1nc(-c2ccccc2Cl)nc2c1Cc1c(CO)cnc(C)c1O2` the figure was -22.1% (inactive). As for `COc1ccc(CNc2nc(-c3ccc(Cl)cc3)nn2C(=O)c2ccccc2)cc1`, the “activity change, negative = inhibition” value is 2.53% (inactive). On the same count and under the same terms, with `CCCN(CCC)CCNC(=O)Cn1cnc2sc(C)c(S(=O)(=O)N3CCC(C)CC3)c2c1=O` the figure was -0.546% (inactive); with `Cc1ccc(-c2nc(CSCC(=O)NC3CCN(Cc4ccccc4)CC3)c(C)o2)cc1`, -35.5% (inactive). As for `O=C(O)c1ccc(S(=O)(=O)N2CCC(Cc3ccccc3)CC2)cc1`, the “activity change, negative = inhibition” value is 5.48% (inactive). As for `COc1ccc(NC(=O)C2CCCN(S(=O)(=O)c3cccc4nonc34)C2)cc1Cl` (centres undefined), the “activity change, negative = inhibition” value is -0.832% (inactive). Same read-out and setting: as for `CCn1c2ccc(F)cc2c2nnc(SCCN3CCOCC3)nc21`, the figure is 0% (inactive). Consider `COC(=O)c1scc(-c2ccccc2)c1S(=O)(=O)Nc1ccccc1`, for which the “activity change, negative = inhibition” value is 20.7% (inactive).

Take `CC(=O)N1CCN(CCN=CC2=C(O)CC(C)(C)CC2=O)CC1`: the Potency is 28.2 µM (active). Turning to `Oc1c(C=Nc2cccc3nsnc23)ccc2ccccc12`, the Potency was 7.94 µM (active).

For the compound `C1=C(N2CCOCC2)/C(=C/c2nc3ccccc3[nH]2)CC1`, the Potency was 5.62 µM (active). Turning to `CCc1cc(CNC(=O)CC2C(=O)NCCN2Cc2ccccc2C(F)(F)F)on1` (centres undefined), the Potency is 35.5 µM (active). Turning to `CCOc1ccc(N2C(=O)CN(c3cccc4ccccc34)C2=S)cc1`, the “activity change, negative = inhibition” value was -0.257% (inactive). On the same count and under the same terms, with `Cc1ccc(-c2nnc(Nc3cccc(Br)c3)c3ccccc23)cc1S(=O)(=O)NCC1CCCO1` (centres undefined) the figure was -1.37% (inactive). For the compound `COc1ccccc1OCC(=O)OCc1cc(-c2ccco2)on1`, the Potency was 56.2 µM (active). In the case of `CC(=O)N(Cc1cc(=O)[nH]c2ccccc12)c1ccc(C)cc1C`, the “activity change, negative = inhibition” value is -2.87% (inactive).

As for `CNC(=S)N/N=C/c1ccc(N2CCOCC2)s1`, the Potency was 28.2 µM (active).

`CC(C)(C)c1cc(CN2CCN(CCC#N)CC2)cc(C(C)(C)C)c1O`: the Potency was 2.24 µM (active). Turning to `COc1ccccc1CN1CCNC(=O)C1CC(=O)N(C)CC1CCOCC1` (centres undefined), the Potency was 50.1 µM (active).

As for `CC1=C(C(=O)Nc2ccc(Cl)cc2)C(c2ccco2)NC(=O)N1` (centres undefined), the “activity change, negative = inhibition” value was 3.63% (inactive).

Take `Cc1ccc(NC(=O)c2oc3ccc(S(=O)(=O)N4CCCCC4)cc3c2C)cc1Cl`: the “activity change, negative = inhibition” value is 7.17% (inactive). Take `Cc1ccc2c(=O)c(C(=O)c3ccc(F)cc3)cn(CC(=O)NC3CCCCC3)c2n1`: the “activity change, negative = inhibition” value is -0.574% (inactive). For the compound `COc1cc(C(=O)Nc2ccc(-n3c(C)nc4ccccc4c3=O)cc2)cc(OC)c1OC`, the “activity change, negative = inhibition” value was -1.35% (inactive). Same read-out and setting: as for `COc1ccc(CCNC(=O)c2ccc(CSCc3ccc(C)cc3)o2)cc1OC`, the figure is -18.8% (inactive). Same read-out and setting: with `COC(=O)c1ccccc1NS(=O)(=O)c1ccc2c(c1)CCCN2C(C)=O` the figure was 7.01% (inactive).

For the compound `COc1ccccc1C(=O)N/C(=C/c1ccc2c(c1)OCO2)C(=O)Nc1cccc(C(=O)O)c1`, the “activity change, negative = inhibition” value was 6.54% (inactive). Still for that read-out and setting: as for `CC(C)NC(=O)c1nn(-c2ccccc2F)nc1CO`, the figure is 8.65% (inactive); as for `COCCNC(=O)c1ccc2c(c1)N(Cc1cccc(Cl)c1)C(=O)c1ccccc1S2(=O)=O`, 6.01% (inactive).

Take `C=CCn1c(SCC(=O)NCC2CCCO2)nc2sc(C)c(C)c2c1=O` (centres undefined): the “activity change, negative = inhibition” value was 4.37% (inactive). Same read-out and setting: as for `CCO[C@H]1OC(C(=O)NCc2ccccc2)=C[C@@H](c2coc3ccccc3c2=O)[C@@H]1CCCO`, the figure is -1.2% (inactive).

Regarding `CCN1CCN(CCCNC(=O)c2cnn(-c3ccc(C)cc3C)c2C2CCN(C(=O)OC(C)(C)C)CC2)CC1`, the “activity change, negative = inhibition” value is 6.79% (inactive). The same measure, in the same setting: as for `CCCCNC(=O)c1cc(-c2ccc(Cl)c(Cl)c2)on1`, the figure is -1.93% (inactive); as for `COc1ccc(C2C(C(C)=O)=C(O)C(=O)N2c2nccs2)cc1` (centres undefined), -6.73% (inactive). Same read-out and setting: as for `CCc1ccc2oc(-c3ccc(NC(=O)c4cc5ccccc5o4)cc3)nc2c1`, the figure is 5.27% (inactive).
